Assay [1] in a line: optical density shifts of acrAB sulA E. coli – strain DRC41, OD650, 48 h, E. coli filamentation inducer project, primary screen (AID 1152).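 Also: E. coli MC1000 strain DRC41 lacking acrAB efflux pump and sulA.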 Particulars: higher = more signal, called active from +8 up or from −8 down.
Assay [2] is described as follows: probe aLefty1 binding on compound microarray – biochemical, small-molecule microarray, 635/667 nm fluorescence, primary screen (AID 1153).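 Also: score merges spot fluorescence with signal-to-noise ratio from the scanned slide images.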 The note with it: higher = more signal.
The nature of assay [3]: plasmodial surface anion channel blockers, osmotic lysis – cell-based, P. falciparum Indochina, OD700, 1 h, primary screen (AID 1154). Particulars: P. falciparum Indochina infected RBC osmotic lysis, higher = more signal, called active from +8 up or from −8 down.
The nature of assay [4]: plasmodial surface anion channel blockers, osmotic lysis – cell-based, P. falciparum Indochina, OD700, 2 h, primary screen (AID 1155).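 Also: lysis reports solute entry through the parasite surface anion channel PSAC.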 Particulars: P. falciparum Indochina infected erythrocytes, higher = more signal, called active from +8 up or from −8 down.
Assay [5] is described as follows: changes in parasitized red cell lysis, either direction – P. falciparum Indochina, OD700, 3 h, PSAC antagonist project, primary screen (AID 1156). Particulars: P. falciparum-infected erythrocytes, osmotic lysis, higher = more signal, called active from +8 up or from −8 down.
Assay [6] in a line: plasmodial surface anion channel blockers, osmotic lysis – cell-based, P. falciparum Indochina, OD700, 18 h, primary screen (AID 1157). Particulars: P. falciparum Indochina infected erythrocytes, osmotic lysis OD700, 18 h; higher = more signal, called active from +8 up or from −8 down.
The nature of assay [7]: S6 kinase pathway phospho-S6 level changes – cell-based, A549, cytoblot, luminescence, serum-stimulated, primary screen (AID 1158).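 Also: serum-stimulated A549 lung adenocarcinoma cells; signal is phosphorylated S6 detected by cytoblot immunostaining with HRP secondary.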 Particulars: 5 h, higher = more signal.
Assay [8] deals with NADPH oxidase 2 (Homo sapiens) (UniProt P04839). As to the kind of experiment: compounds shifting NOX2 Amplex Red fluorescence – cell-based, HEK293-NOX2, PMA-stimulated, NOX inhibitor project, primary screen (AID 1159). Also: test concentration not given here. Particulars: 45 min, higher = more signal, called active from +8 up or from −8 down.
Sequence of NADPH oxidase 2 (Homo sapiens) (P04839 whole entry, looked up): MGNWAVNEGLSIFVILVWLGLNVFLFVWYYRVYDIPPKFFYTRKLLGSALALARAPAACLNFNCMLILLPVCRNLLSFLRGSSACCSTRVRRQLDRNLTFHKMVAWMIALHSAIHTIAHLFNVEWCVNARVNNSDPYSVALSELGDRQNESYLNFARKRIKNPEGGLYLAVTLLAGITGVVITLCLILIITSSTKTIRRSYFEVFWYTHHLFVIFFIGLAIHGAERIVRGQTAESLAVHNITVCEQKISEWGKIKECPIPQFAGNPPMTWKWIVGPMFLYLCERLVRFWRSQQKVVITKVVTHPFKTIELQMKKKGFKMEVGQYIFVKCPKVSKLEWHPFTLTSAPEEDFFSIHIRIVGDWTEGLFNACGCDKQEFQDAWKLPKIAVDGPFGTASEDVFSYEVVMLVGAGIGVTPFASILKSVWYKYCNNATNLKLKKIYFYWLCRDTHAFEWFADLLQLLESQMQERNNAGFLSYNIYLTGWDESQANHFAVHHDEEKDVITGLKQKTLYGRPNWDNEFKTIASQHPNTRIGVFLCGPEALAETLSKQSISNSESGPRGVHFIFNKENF
Assay [9] addresses NADPH oxidase 4 (Homo sapiens) (UniProt Q9NPH5). As to the kind of experiment: compounds shifting NOX4 Amplex Red fluorescence – cell-based, HEK293-NOX4, tetracycline-induced, NOX inhibitor project, primary screen (AID 1160). The note with it: HEK293-NOX4, Amplex Red H2O2 fluorescence, 45 min; higher = more signal, called active from +8 up or from −8 down.
For assay [10], the target named is NADPH oxidase 5 (Homo sapiens) (UniProt Q96PH1). As to the kind of experiment: compounds shifting NOX5 Amplex Red fluorescence – cell-based, HEK293-NOX5, NOX inhibitor project, primary screen (AID 1161). The note with it: HEK293-NOX5, ionomycin, 45 min, higher = more signal.
Sequence of NADPH oxidase 5 (Homo sapiens) (Q96PH1 whole entry, looked up): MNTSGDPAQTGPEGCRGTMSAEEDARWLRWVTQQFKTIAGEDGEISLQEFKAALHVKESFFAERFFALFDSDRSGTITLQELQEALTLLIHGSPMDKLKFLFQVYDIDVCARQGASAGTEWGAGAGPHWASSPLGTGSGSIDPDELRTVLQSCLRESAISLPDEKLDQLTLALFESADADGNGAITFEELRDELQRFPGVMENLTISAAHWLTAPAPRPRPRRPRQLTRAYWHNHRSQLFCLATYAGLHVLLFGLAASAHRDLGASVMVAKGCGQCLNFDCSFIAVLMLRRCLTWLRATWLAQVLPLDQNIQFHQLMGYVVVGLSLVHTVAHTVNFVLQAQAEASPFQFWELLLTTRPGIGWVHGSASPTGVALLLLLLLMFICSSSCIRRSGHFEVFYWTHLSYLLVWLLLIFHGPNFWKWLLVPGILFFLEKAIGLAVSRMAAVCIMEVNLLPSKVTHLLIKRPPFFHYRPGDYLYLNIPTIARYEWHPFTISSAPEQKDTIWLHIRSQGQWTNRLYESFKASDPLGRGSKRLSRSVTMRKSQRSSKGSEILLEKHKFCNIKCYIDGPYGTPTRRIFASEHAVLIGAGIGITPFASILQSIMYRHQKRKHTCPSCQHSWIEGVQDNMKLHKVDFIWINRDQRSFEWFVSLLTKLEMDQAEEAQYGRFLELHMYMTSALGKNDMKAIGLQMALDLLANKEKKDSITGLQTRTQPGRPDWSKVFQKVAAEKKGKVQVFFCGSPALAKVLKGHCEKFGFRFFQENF

Activity calls are given as the source filed them.

Sequence of NADPH oxidase 4 (Homo sapiens) (Q9NPH5 whole entry, looked up): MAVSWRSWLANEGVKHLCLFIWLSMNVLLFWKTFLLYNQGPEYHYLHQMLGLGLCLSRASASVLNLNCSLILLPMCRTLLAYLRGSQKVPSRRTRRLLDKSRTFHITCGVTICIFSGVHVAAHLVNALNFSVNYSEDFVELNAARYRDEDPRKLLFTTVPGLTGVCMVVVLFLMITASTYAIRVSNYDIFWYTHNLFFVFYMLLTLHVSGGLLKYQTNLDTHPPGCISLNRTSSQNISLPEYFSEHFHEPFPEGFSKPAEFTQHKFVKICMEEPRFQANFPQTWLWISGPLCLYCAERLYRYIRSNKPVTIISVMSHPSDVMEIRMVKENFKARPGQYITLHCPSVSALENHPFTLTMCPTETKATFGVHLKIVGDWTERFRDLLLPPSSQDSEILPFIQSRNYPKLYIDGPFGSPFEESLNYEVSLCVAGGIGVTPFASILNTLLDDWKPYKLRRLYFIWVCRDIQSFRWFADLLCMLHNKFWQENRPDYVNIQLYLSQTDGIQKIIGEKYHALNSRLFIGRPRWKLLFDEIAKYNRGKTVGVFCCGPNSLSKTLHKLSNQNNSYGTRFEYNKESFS

With `CN1CCC(CCCO)=CC1c1ccc(CN2CCCC2)cc1` (stereo not given), the z-score is 0.112 (inactive) in assay [1]; -0.274 (inactive) in assay [3]; -0.201 (inactive) in [4]; -0.0797 (inactive) in assay [5]; -0.111 (inactive) in [6]; -0.494 in [7]. In addition, the z-score in assay [8] was -3.22 (inactive); in assay [9], -0.765 (inactive); in assay [10], -0.482. In addition, the composite z-score in assay [2] was 0.663.

Turning to `CCOC(=O)C[C@H]1[C@H](OC(=O)c2ccccc2-c2ccccc2)[C@@H](NC(=O)Cc2ccc(OC)cc2)c2cc(OCCCO)ccc2N1C(=O)c1ccccc1`, the z-score in assay [1] is -1.14 (inactive); in assay [3], 1.57 (inactive); in [4], 0.316 (inactive); in assay [5] it was 0.432 (inactive); in assay [6], 0.208 (inactive); in assay [7] it was -0.127. Further, the z-score in assay [8] was 1.02 (inactive); in assay [9] it was 1.15 (inactive); in assay [10] it was -0.26. The compound also had a composite z-score in [2] of -0.0877.

With `CCCCC=C[C@@H](NC(=O)c1ccco1)c1ccccc1`, the z-score in assay [1] is -1.24 (inactive); in [3] it was 1.02 (inactive); in assay [4] it was 0.941 (inactive); in assay [5], -0.279 (inactive); in assay [6], 0.813 (inactive); in assay [7], 0.782. The z-score is -0.226 (inactive) in assay [8], 0.76 (inactive) in [9] and 1.01 in assay [10]. In assay [2], this compound displayed a composite z-score of 0.0701.

Regarding `O=C1[C@]2(CO)C=C(Br)[C@@H](C[C@@H]2c2ccccc2)[C@@]12CO2`, the z-score in assay [1] was 0.168 (inactive); in [3], 0.0883 (inactive); in assay [4] it was 0.0579 (inactive); in [5], -0.533 (inactive); in assay [6], -0.187 (inactive); in assay [7] it was -0.364. The z-score in [8] is 0.538 (inactive); in assay [9], 0.662 (inactive); in assay [10], -0.211. In [2], this compound gave a composite z-score of -0.188.

With `O=C(OCCF)C1=CCC(c2cccc(Cl)c2)O1` (stereo not given), the z-score in assay [1] was 0.562 (inactive); in assay [3], 16.4 (active); in [4], 0.0666 (inactive); in [5], -0.628 (inactive); in [6] it was -1.21 (inactive); in assay [7] it was 0.543. The z-score in assay [8] is -0.0482 (inactive); in [9], 0.842 (inactive); in assay [10], 0.382. The composite z-score in [2] is -0.378.

On to `COc1ccc(NN2C(C(O)c3ccc(OC)c(OCc4ccccc4)c3)C=CC3C(=O)N(C4CCCCC4)C(=O)C32)cc1` (stereo not given), for which the z-score was 0.678 (inactive) in [1]; 4.41 (inactive) in assay [3]; 1.38 (inactive) in [4]; 0.31 (inactive) in assay [5]; 1 (inactive) in assay [6]; 0.0173 in [7]. Also, the values for the z-score in [8], in assay [9] and in assay [10] were -0.195 (inactive), -1.96 (inactive) and -0.604, respectively. In assay [2], this compound registered a composite z-score of 0.32.

Consider `COCCOC(=O)N1C(=O)[C@@]2(c3cc(C#CCNC(N)=O)ccc31)[C@H](C(=O)N1CCN(c3ncccn3)CC1)[C@H]1C(=O)O[C@H](c3ccccc3)[C@H](c3ccccc3)N1[C@@H]2c1ccccc1OCCO`, for which the z-score in assay [1] was 1.07 (inactive); in assay [3], 2.72 (inactive); in assay [4], 1.32 (inactive); in assay [5], 0.749 (inactive); in assay [6], 0.883 (inactive); in assay [7], 0.915. In addition, the z-score is 1.99 (inactive) in [8], 0.756 (inactive) in [9] and -1.08 in [10]. The composite z-score in [2] amounted to 0.248.

With `C=CCNC(=O)[C@@H]1[C@H]2C(=O)O[C@H](c3ccccc3)[C@H](c3ccccc3)N2[C@H](c2ccc(OCCO)cc2)[C@@]12C(=O)Nc1ccccc12`, the z-score is 1.52 (inactive) in assay [1]; 5.12 (inactive) in assay [3]; 0.39 (inactive) in assay [4]; -0.844 (inactive) in [5]; 0.002 (inactive) in assay [6]; 4.16 in assay [7]. The z-score is 1.38 (inactive) in assay [8], 0.767 (inactive) in assay [9] and -0.355 in [10]. In assay [2], the composite z-score worked out at 0.0235.

For the compound `COc1cc(C(O)C2C=CC3C(=O)N(c4ccccc4)C(=O)C3N2Nc2ccc(C#N)cc2)cc(OC)c1OC` (stereo not given), the z-score in assay [1] is -1.64 (inactive); in assay [3], 24 (active); in [4], 7.24 (inactive); in [5] it was 0.86 (inactive); in assay [6] it was 1.76 (inactive); in assay [7], -1.15. The z-score in assay [8] was -2.04 (inactive); in assay [9], -5.26 (inactive); in [10], -5.34. Moreover, in assay [2], the composite z-score stood at 0.233.

As for `O=C1OCCC=C[C@H]2OC34C=CCN(Cc5ccccc5)C(=O)[C@H]3N(CCCCCO)C(=O)[C@@H]4C12` (stereo not given in full), the z-score in assay [1] was 1.8 (inactive); in assay [3], 1.77 (inactive); in [4], 0.18 (inactive); in [5], 2.12 (inactive); in assay [6], 0.551 (inactive); in assay [7] it was 0.469. In addition, the z-score in assay [8] is 1.39 (inactive); in assay [9] it was 0.701 (inactive); in [10] it was 1.38. Also, the composite z-score in assay [2] was found to be 0.282.

On to `[N-]=[N+]=Nc1ccccc1C[C@]1(C(=O)NCCN2CCOCC2)N=C(c2ccc(OCCCO)cc2)O[C@H]1c1ccccc1`, for which the z-score in assay [1] is 0.0623 (inactive); in [3] it was 14.1 (active); in assay [4] it was 1.53 (inactive); in [5], 1.37 (inactive); in [6], 0.766 (inactive); in [7], -0.0135. Also, the z-score in assay [8] was -1.92 (inactive); in [9], 0.0642 (inactive); in assay [10] it was -1.32. Besides, in [2], the composite z-score was determined as 0.728.

`CCCNC(=O)[C@@]1(c2ccc([N+](=O)[O-])cc2)CC(=O)N(CC23CC4CC(CC(C4)C2)C3)[C@@H]1c1ccc(CO)cc1`: the z-score is -0.0948 (inactive) in assay [1]; 5.64 (inactive) in [3]; 0.903 (inactive) in assay [4]; 2.2 (inactive) in assay [5]; 0.625 (inactive) in [6]; -0.154 in assay [7]. In addition, the z-score is 0.328 (inactive) in assay [8], -1.85 (inactive) in assay [9] and -0.569 in assay [10]. In addition, the composite z-score in [2] was -0.409.

`Cc1ccc(S[C@]2(C(=O)NCc3ccccc3)CC(=O)N(Cc3ccccc3)[C@@H]2c2ccc(CO)cc2)cc1`: the z-score was -1.24 (inactive) in assay [1]; 1.27 (inactive) in assay [3]; 0.115 (inactive) in assay [4]; -0.376 (inactive) in [5]; -0.234 (inactive) in assay [6]; 0.0768 in assay [7]. Also, the z-score in assay [8] is -1.51 (inactive); in [9], 0.494 (inactive); in [10], -0.189. In assay [2], this compound displayed a composite z-score of -0.188.

For the origin of these results see PubChem BioAssay.
